Data from the supplement of paper PMC11732987, “Enantioselective OTUD7B fragment discovery through chemoproteomics screening and high-throughput optimisation” (Communications Chemistry, 2025).

Assays:
Experiment in all cases: log2 ratio of Biotin-Ahx-Ub-VS probe labelling (fragment/DMSO); higher = less target engagement (more negative = stronger competition), active = hit call of the paper (q ≤ 0.05, log2 ratio ≤ -1)
Settings in all cases: compound concentration: 200 uM; treatment time: 3 h
USP42 = target: T1, USP42 (UniProt Q9H9J4)
T1 sequence (whole entry): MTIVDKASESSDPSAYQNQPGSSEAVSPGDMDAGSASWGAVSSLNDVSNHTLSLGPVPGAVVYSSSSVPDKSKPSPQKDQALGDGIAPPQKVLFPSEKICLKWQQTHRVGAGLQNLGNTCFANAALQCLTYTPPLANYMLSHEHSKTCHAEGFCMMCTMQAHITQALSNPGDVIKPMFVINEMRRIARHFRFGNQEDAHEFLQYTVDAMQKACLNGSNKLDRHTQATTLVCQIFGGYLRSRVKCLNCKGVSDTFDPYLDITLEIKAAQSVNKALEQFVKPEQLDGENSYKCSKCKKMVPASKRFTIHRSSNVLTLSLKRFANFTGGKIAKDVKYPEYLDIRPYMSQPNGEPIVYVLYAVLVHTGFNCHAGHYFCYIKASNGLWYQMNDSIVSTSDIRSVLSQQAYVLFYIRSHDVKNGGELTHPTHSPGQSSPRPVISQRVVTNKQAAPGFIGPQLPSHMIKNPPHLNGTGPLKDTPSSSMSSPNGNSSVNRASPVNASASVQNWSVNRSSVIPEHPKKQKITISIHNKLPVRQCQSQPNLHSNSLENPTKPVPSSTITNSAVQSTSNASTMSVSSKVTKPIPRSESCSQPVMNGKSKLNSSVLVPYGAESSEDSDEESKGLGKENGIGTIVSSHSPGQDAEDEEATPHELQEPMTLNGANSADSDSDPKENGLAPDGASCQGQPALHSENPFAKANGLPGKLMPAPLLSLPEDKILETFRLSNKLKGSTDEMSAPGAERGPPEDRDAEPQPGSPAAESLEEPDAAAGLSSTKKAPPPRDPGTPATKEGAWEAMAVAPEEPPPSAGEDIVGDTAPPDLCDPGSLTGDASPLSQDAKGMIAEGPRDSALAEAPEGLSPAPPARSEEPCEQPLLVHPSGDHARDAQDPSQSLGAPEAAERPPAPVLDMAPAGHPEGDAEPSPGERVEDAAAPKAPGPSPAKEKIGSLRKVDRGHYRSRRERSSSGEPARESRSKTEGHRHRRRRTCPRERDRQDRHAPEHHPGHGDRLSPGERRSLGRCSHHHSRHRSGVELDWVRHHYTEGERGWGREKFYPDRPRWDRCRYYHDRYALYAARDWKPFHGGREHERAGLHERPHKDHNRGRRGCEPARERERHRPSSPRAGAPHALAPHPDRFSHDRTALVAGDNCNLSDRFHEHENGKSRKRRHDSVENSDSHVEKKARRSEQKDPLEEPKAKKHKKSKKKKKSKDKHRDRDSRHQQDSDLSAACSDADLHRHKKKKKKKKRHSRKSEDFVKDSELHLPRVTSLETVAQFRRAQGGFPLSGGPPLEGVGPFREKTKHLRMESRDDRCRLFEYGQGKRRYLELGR
Procedure, shortened: (§1)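 HEK293T lysate (495 µg per sample, in Tris/CHAPS/IGEPAL buffer with protease inhibitors) was exposed in triplicate for 3 h to fragment at 200 µM or to vehicle, then to Biotin-Ahx-Ub-VS at 0.5 µM final for 1 h. Labelled DUBs were enriched on NeutrAvidin, digested with LysC and trypsin, and analysed by diaPASEF LC-MS/MS. Spectronaut label-free quantities were normalised to the global median, and values are average log2 ratios of fragment over vehicle from an unpaired t-test. Only proteins with ≥2 unique peptides were used.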

USP46 = USP46 (UniProt P62068)
USP46, sequence (P62068 whole entry): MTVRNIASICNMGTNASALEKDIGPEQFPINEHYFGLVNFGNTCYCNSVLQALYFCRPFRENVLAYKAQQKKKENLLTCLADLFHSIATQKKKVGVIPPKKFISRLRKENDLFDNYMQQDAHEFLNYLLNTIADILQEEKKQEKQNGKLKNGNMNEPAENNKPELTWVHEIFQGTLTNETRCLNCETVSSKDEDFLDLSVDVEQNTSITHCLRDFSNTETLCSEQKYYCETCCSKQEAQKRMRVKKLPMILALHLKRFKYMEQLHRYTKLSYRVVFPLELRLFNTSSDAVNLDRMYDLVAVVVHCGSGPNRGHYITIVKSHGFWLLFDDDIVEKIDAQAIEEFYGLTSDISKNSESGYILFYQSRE
Procedure, shortened: as §1

USP47 = target: T2, USP47 (UniProt Q96K76)
T2 sequence (whole entry): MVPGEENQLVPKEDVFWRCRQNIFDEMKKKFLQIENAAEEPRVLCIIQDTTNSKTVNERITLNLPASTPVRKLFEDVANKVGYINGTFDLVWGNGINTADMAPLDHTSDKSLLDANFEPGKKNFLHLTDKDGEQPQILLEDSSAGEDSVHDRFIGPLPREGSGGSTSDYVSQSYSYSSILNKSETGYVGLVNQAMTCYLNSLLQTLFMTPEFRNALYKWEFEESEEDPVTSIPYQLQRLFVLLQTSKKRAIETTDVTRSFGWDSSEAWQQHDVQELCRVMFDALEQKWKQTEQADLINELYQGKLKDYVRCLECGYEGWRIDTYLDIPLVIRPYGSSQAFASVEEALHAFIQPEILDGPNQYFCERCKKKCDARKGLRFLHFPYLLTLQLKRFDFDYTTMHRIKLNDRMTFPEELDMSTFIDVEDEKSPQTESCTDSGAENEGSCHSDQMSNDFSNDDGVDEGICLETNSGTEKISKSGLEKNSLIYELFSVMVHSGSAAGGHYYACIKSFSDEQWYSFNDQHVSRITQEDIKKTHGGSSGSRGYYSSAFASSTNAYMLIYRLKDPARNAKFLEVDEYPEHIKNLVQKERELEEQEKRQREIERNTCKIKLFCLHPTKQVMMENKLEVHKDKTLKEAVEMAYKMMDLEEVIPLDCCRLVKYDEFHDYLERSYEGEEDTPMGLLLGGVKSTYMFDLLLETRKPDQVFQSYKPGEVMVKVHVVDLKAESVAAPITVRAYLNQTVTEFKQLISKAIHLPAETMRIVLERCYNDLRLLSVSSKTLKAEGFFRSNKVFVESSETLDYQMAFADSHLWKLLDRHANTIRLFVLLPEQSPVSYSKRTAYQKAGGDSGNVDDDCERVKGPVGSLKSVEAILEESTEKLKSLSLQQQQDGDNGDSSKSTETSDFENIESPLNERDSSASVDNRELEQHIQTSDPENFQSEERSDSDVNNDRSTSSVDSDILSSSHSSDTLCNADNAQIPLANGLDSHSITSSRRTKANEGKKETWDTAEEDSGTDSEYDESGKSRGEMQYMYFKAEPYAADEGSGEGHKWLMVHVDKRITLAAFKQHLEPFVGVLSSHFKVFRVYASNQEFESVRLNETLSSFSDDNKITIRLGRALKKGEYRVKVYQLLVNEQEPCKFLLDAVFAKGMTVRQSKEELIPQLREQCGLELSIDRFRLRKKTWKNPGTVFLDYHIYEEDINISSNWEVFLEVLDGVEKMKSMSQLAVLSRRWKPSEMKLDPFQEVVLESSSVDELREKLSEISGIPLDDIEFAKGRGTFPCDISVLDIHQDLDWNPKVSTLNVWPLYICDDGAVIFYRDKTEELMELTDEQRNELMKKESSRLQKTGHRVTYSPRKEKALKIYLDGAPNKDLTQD
Procedure, shortened: as §1

USP48 = target: T3, USP48 (UniProt Q86UV5)
T3 sequence (whole entry): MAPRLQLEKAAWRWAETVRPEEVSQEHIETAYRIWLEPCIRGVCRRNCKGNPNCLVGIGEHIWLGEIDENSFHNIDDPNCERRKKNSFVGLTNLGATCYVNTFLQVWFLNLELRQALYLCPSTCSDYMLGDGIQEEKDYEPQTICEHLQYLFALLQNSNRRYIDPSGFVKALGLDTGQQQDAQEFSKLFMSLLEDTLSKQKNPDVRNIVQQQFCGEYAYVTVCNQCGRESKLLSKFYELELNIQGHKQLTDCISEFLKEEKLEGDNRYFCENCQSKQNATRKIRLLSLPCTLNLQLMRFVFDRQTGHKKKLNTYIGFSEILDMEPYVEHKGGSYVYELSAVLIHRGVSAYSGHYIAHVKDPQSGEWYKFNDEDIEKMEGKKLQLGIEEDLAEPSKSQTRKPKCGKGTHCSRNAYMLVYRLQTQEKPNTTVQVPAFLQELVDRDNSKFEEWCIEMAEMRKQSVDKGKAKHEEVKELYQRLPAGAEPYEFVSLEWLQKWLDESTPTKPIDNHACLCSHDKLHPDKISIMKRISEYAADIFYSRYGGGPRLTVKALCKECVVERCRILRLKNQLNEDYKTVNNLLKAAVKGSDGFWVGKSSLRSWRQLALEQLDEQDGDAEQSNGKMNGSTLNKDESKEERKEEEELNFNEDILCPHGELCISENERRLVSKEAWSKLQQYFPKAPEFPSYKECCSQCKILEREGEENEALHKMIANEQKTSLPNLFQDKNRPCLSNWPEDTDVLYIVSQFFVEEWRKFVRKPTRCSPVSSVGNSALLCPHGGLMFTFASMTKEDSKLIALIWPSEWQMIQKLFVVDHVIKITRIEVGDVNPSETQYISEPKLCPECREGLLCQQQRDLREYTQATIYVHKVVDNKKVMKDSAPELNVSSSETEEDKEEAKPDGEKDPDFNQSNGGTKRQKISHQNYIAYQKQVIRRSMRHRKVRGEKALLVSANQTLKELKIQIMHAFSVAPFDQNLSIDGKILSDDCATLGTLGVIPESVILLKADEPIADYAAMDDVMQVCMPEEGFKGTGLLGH
Procedure, shortened: as §1

USP5 = target: T4, USP5 (UniProt P45974)
T4 sequence (whole entry): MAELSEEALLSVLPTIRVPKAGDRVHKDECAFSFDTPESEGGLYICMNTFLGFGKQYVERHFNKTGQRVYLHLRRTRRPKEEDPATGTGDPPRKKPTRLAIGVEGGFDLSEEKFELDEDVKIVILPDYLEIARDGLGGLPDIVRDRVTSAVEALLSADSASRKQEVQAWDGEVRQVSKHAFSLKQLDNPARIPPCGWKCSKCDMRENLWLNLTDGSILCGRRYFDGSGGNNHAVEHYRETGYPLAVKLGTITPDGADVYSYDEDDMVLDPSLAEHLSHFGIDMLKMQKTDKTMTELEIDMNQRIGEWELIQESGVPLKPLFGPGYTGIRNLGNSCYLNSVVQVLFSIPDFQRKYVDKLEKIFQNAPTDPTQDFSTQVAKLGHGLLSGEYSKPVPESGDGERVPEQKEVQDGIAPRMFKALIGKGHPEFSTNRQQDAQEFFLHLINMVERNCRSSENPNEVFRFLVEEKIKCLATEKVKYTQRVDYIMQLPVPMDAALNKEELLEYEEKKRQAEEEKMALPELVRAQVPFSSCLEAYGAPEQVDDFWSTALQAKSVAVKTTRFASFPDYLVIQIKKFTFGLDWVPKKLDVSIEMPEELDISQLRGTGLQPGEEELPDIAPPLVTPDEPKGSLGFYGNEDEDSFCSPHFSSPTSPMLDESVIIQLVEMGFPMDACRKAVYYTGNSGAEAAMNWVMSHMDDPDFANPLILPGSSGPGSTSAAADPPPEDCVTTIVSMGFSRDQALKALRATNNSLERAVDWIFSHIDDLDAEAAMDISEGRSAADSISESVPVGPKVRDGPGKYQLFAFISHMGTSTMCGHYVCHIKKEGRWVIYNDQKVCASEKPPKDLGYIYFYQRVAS
Procedure, shortened: as §1

USP54 = USP54 (UniProt Q70EL1)
Procedure, shortened: as §1

USP7 = USP7 (UniProt Q93009)
USP7, sequence (Q93009 whole entry, looked up): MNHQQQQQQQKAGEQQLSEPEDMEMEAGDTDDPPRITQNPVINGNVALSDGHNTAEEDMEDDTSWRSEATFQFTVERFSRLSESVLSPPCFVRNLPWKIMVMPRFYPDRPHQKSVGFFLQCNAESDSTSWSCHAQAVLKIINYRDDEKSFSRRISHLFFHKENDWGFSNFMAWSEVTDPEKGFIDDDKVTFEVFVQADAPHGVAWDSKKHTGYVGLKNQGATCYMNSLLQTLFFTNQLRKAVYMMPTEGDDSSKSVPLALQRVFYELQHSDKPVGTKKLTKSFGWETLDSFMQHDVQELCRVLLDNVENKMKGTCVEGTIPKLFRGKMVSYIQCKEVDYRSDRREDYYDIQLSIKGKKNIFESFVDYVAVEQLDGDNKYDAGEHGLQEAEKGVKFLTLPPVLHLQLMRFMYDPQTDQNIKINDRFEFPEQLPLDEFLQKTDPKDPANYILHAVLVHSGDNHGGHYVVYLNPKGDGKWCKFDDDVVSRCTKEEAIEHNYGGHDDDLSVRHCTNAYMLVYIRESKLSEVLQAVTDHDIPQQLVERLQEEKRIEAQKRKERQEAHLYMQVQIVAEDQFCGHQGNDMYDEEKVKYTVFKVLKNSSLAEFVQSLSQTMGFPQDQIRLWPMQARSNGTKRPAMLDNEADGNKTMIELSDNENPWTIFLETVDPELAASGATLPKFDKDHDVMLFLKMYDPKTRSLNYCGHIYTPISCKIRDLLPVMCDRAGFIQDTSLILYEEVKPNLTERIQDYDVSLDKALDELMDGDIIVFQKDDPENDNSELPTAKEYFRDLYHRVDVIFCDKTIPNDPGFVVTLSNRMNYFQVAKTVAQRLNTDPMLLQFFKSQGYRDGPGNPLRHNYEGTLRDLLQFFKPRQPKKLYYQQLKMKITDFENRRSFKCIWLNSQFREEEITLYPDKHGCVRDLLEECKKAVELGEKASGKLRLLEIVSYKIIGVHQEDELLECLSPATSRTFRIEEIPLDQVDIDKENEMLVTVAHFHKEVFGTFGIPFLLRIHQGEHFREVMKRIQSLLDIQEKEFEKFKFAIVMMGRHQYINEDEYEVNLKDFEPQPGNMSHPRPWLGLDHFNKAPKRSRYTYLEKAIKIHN
Procedure, shortened: as §1

USP8 = target: T5, USP8 (UniProt P40818)
T5 sequence (whole entry): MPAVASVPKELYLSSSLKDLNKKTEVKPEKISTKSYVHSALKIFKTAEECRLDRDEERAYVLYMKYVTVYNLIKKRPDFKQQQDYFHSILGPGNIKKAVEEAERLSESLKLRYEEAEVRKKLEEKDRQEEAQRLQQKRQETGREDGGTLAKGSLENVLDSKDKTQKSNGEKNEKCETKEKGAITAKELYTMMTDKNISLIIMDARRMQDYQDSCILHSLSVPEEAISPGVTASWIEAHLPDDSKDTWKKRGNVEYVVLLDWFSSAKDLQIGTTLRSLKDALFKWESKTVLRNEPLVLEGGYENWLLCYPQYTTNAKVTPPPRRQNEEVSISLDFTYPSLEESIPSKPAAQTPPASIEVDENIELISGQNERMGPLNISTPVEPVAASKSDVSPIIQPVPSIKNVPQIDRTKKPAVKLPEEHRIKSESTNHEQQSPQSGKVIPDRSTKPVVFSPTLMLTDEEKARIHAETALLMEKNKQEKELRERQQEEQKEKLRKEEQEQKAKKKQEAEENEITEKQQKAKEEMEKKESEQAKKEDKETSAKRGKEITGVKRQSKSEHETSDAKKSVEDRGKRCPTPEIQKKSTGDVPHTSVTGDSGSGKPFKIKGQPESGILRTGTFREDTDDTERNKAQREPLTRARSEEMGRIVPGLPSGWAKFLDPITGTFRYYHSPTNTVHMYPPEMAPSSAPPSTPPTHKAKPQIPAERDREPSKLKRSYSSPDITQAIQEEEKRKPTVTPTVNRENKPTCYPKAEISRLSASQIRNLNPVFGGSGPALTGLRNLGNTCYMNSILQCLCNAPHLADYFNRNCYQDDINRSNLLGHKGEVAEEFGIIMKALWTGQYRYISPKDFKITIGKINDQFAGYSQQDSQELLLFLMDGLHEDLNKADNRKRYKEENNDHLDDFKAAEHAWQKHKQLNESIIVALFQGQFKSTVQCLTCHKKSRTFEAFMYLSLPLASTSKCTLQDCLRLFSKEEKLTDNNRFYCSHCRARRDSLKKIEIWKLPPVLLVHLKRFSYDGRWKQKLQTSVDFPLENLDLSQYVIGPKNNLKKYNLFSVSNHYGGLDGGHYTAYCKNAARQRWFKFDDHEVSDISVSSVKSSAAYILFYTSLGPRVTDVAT
Procedure, shortened: as §1

USP9X = USP9X (UniProt Q93008)
USP9X, sequence (Q93008 whole entry): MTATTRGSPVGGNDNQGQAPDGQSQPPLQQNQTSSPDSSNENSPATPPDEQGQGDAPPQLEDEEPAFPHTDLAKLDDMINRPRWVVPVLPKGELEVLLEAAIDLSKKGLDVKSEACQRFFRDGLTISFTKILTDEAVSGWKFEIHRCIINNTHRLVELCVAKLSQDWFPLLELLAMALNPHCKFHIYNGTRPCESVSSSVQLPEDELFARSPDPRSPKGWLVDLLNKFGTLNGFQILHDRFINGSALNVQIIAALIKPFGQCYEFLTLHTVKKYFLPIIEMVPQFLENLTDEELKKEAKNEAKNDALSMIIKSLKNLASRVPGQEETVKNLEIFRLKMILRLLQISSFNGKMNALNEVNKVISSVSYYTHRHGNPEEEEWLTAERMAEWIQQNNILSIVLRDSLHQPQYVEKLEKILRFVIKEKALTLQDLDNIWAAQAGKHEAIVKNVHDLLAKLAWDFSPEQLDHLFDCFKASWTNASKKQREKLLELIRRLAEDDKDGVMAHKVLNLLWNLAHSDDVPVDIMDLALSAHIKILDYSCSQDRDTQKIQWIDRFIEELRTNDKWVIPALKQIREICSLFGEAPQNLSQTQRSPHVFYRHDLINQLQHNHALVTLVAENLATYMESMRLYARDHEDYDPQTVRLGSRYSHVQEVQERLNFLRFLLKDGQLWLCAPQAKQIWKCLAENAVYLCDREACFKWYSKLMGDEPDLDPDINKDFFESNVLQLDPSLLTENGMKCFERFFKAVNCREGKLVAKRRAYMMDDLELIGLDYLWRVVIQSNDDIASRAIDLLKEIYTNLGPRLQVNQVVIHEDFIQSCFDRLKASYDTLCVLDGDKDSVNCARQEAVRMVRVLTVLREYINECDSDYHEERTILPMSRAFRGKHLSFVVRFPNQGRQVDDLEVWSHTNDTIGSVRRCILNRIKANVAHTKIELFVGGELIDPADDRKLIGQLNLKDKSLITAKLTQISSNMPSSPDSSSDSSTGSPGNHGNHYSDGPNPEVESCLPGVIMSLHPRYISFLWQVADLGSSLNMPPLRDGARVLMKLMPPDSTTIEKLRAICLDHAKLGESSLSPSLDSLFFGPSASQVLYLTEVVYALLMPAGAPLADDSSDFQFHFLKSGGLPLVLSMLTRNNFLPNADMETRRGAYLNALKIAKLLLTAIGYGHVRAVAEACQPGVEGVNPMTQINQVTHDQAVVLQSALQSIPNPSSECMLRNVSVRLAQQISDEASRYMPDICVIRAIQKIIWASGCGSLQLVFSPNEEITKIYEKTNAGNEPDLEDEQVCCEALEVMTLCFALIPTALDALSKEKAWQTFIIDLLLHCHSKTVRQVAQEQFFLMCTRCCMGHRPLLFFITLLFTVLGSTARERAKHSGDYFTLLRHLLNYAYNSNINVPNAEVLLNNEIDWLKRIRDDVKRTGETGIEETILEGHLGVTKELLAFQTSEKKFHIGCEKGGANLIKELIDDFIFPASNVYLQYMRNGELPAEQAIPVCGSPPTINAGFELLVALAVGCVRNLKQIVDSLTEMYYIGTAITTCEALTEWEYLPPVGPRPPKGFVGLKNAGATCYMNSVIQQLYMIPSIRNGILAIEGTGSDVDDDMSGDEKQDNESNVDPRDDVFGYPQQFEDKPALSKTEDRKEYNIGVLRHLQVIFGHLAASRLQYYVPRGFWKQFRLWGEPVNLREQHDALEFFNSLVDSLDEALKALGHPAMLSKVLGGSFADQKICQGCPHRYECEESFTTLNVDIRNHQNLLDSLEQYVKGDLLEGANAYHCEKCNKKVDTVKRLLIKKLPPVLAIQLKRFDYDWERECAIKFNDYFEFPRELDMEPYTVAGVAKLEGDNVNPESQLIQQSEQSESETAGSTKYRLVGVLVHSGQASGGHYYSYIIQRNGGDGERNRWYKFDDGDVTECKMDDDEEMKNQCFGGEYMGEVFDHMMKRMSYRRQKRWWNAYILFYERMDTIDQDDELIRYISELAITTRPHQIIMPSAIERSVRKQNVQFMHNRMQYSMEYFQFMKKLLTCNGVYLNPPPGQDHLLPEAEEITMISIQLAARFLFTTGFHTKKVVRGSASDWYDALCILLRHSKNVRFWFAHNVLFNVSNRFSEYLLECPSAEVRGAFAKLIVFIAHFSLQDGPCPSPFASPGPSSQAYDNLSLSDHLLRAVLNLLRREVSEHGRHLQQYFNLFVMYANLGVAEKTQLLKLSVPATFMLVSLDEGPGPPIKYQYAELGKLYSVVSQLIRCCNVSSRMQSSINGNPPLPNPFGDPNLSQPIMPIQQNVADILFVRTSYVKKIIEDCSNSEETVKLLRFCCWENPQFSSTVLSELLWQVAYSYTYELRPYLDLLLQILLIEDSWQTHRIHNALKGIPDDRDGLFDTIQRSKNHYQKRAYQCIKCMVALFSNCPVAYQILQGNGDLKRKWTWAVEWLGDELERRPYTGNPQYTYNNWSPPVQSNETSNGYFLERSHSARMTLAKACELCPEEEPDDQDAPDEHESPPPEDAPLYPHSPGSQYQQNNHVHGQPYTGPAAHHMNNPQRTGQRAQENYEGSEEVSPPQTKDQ
Procedure, shortened: as §1

UniProt O00487 = target: UniProt O00487
UniProt O00487, sequence (O00487 whole entry): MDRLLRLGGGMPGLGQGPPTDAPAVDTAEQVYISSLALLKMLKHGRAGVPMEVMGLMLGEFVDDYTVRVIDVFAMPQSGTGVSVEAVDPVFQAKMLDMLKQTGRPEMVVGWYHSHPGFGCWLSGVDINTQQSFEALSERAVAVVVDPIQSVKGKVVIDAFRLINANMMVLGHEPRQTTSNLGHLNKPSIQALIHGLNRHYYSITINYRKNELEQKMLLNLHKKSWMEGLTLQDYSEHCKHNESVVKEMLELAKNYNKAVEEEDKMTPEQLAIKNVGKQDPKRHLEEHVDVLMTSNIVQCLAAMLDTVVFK
Procedure, shortened: as §1

Measured: log2 ratio of Biotin-Ahx-Ub-VS probe labelling

Cc1ccc(CN(C)C(=O)CCl)o1
inactive: USP42 0.191 | USP46 -0.175 | USP47 0.0147 | USP48 -0.264 | USP5 0.245 | USP54 0.355 | USP7 -0.538 | USP8 -0.199 | USP9X -0.23 | UniProt O00487 -0.0611

O=C(CCl)N1CCCCC12CCOCC2
inactive: USP42 -0.368 | USP46 -0.278 | USP47 -0.146 | USP48 -0.525 | USP5 -0.258 | USP54 0.442 | USP7 -0.511 | USP8 -0.237 | USP9X -0.584 | UniProt O00487 -0.282

NC(=O)C1CCCN(C(=O)CCl)C1 (stereo not given)
inactive: USP42 -0.105 | USP46 0.15 | USP47 -0.831 | USP48 -0.259 | USP5 -0.0828 | USP54 0.785 | USP7 -0.0546 | USP8 -0.122 | USP9X -0.029 | UniProt O00487 -0.0923

O=C(CCl)N1CCN(C(=O)N2CCCCC2)CC1
inactive: USP42 0.232 | USP46 -0.637 | USP47 -0.616 | USP48 -0.949 | USP54 0.892 | USP8 -0.843 | UniProt O00487 -0.0311
active: USP5 -1.13 | USP7 -1.12 | USP9X -1.11
